Bioassay records as filed in PubChem BioAssay.
Hits are enriched below; roughly 1.8% of the tested compounds scored in any of these assays.
MazEF act: increases E. coli MazEF RNase cleavage of RNA; P0AE70; FAM/BHQ RNA-DNA oligo cleavage fluorescence, 5 h; activation, % at 20 µM; 350,000 compounds, 0.32% hits; AID 504720; in the data active means activation above about 50%
BH1578 lux ind: quorum light induction in luxS cqsA deficient V. cholerae; V. cholerae BH1578 lux reporter, luminescence, 6 h; activation, % at 18.7 µM; 350,000 compounds, 0.16% hits; AID 588436; in the data active means activation mostly above about 9.7%, no sharp cut-off
CCHFV vOTU inh: CCHFV vOTU protease inhibition. inhibition, % at 11.5 µM. 370,000 compounds, 0.55% hits. Pep-AMC fluorescence; in the data active means inhibition above about 30%
VHR inh abs: inhibitors of human VHR1 phosphatase (DUSP3); P51452; recombinant VHR phosphatase, pNPP absorbance; inhibition, % at 13.3 µM; 290,000 compounds, 0.52% hits; AID 1654; in the data active means inhibition above about 50%
PrPC surface inh: cell surface PrPC inhibition, primary TR-FRET screen. TR-FRET read-out. 370,000 compounds, 0.43% hits. inhibition, % at 13.8 µM. P04156; in the data active means inhibition above about 24%
Yp Topo-I inh: blocks Yersinia pestis topoisomerase I activity | AID 504884 | Y. pestis Topo-I cleavage product accumulation, plate reader | activity, % at 10 µM | 360,000 compounds, 0.064% hits; in the data active means activity above about 50%, passing the limit was not always enough
PrPC confirm: cell surface PrPC inhibition, TR-FRET confirmation; inhibition, % at 13.8 µM; 1,500 compounds, 65% hits; cell surface PrPC level; shares compounds with PrPC surface inh; in the data active means inhibition above about 25%
LD9 tox: LD9 cell cytotoxicity, PrPc inhibitor counter-screen. shares compounds with PrPC surface inh. LD9 cells cytotoxicity, luminescence viability. inhibition, % at 13.8 µM. 1,500 compounds, 29% hits. AID 743201; in the data active means inhibition above about 9.5%
Each line names hits and unclear results; the compound was inactive in the other large screens (follow-up assays come after a bar, where shown).

CC(=NN1CCN(Cc2ccccc2Cl)CC1)c1ccc(O)cc1	none (no result: MazEF act, BH1578 lux ind, VHR inh abs, Yp Topo-I inh)
C=C1C(=O)C23C(O)C1CCC2C12CCCC(C)(COC(C)=O)C1C(O)C3(O)OC2 (centres undefined)	PrPC surface inh 75 (no result: VHR inh abs) | PrPC confirm 77 | LD9 tox 93
CCOC(=O)CC(=O)CSc1ncnc2c1oc1ccccc12	PrPC surface inh 58 (no result: BH1578 lux ind) | PrPC confirm inactive | LD9 tox inactive
COc1ccc(OCCSc2nnc(CC(=O)Nc3cccc(Cl)c3Cl)n2C)cc1	none
COC(=O)C[C@@H]1CC[C@@H]2[C@@H](COc3ccc(NC(=O)c4ccc(F)cc4)cc3C(=O)N2C)O1	none (no result: MazEF act, BH1578 lux ind, VHR inh abs, Yp Topo-I inh)
COC(=O)CCC(=O)Nc1ccc(Cl)c(Cl)c1	none
COc1ccc(-c2cnc(SCC(=O)Nc3ccc4c(c3)OCO4)n2Cc2ccco2)cc1	PrPC surface inh 25 | PrPC confirm inactive | LD9 tox 9.3
O=C(CNS(=O)(=O)c1cc2ccccc2s1)N1CCN(c2ccccn2)CC1	none (no result: MazEF act, BH1578 lux ind, VHR inh abs, Yp Topo-I inh)
Cc1cccc(Nc2nc(N)c([N+](=O)[O-])c(NCCO)n2)c1	none
Cc1ccc(N(C)S(=O)(=O)c2cccc(C(=O)NCC(c3ccco3)N3CCCC3)c2)cc1 (centres undefined)	none (no result: VHR inh abs)
COc1ccc(S(=O)(=O)NCc2ccc3c(c2)cc(C)n3C)cc1	PrPC surface inh 38 | PrPC confirm 41 | LD9 tox inactive
Cc1cc(Br)c(OCc2ccc(C(=O)N/N=C/c3ccc[nH]3)cc2)c(Br)c1	PrPC surface inh 26 (no result: VHR inh abs) | PrPC confirm 52 | LD9 tox 65
CCOC(=O)CCc1c(C)c2ccc(OCC(=O)N3CCOCC3)c(C)c2oc1=O	none
Cn1cnc([N+](=O)[O-])c1S(=O)(=O)c1ccc(Cl)cc1	PrPC surface inh 37 | PrPC confirm inactive | LD9 tox 91
O=C(NC1CCCCC1)C(c1ccncc1)n1c(=O)c(-c2cc3ccccc3[nH]2)nc2ccccc21 (centres undefined)	none (no result: MazEF act, BH1578 lux ind, VHR inh abs, Yp Topo-I inh)
CCN(CC)S(=O)(=O)c1ccc(NC(=O)CSc2ncnc3ccccc23)cc1	PrPC surface inh 47 | PrPC confirm 60 | LD9 tox inactive
CCN(CC)S(=O)(=O)c1ccc(N2CCOCC2)c(NS(=O)(=O)c2cc(C(C)(C)C)ccc2C)c1	PrPC surface inh 25 | PrPC confirm inactive | LD9 tox inactive
O=C(N[C@H](Cc1ccccc1)C(=O)NCc1ccc2c(c1)OCO2)[C@H]1O[C@@H](n2ccc(=O)[nH]c2=O)[C@H](O)[C@@H]1O	none (no result: MazEF act, BH1578 lux ind, VHR inh abs, Yp Topo-I inh)
CCOC(=O)C1CCN(c2c(Nc3ccc4c(c3)OCCO4)c(=O)c2=O)CC1	none
C[C@@]12C(=O)N(c3cccc(Cl)c3)C(=O)N1[C@@H]1c3ccccc3OC[C@@H]1[C@H]2c1ccccc1	none (no result: VHR inh abs)
CC[C@@]1(C(=O)OC)N[C@H](CN(C)C(=O)Nc2ccc(C(F)(F)F)cc2)[C@@H]2C(=O)N(C)C(=O)[C@@H]21	none (no result: VHR inh abs)
OCC1(CC2CCCCO2)CCN(C/C=C/c2ccccc2)CC1 (centres undefined)	none
COc1ccc(N(C(C)C(=O)N2CCCC2)S(C)(=O)=O)cc1 (centres undefined)	PrPC surface inh 50 | PrPC confirm inactive | LD9 tox inactive
CCCC(=O)Nc1ccc(C(=O)NNC(=S)NC(=O)c2ccc(Br)o2)cc1	PrPC surface inh 32 | PrPC confirm inactive | LD9 tox inactive
CC(C)(C)NC(=O)C(c1ccncc1)N(Cc1ccc(F)cc1)C(=O)c1ccc(-c2ccccc2)[nH]1 (centres undefined)	PrPC surface inh 27 | PrPC confirm inactive | LD9 tox inactive
O=C(Nc1nc(-c2ccccn2)cs1)c1ccccc1-n1cnnn1	PrPC surface inh 28 | PrPC confirm 27 | LD9 tox 20
COc1cccc(OCc2cc(C(=O)NC3CCOCC3)no2)c1	none
COC(=O)[C@]12C[C@H](CC(=O)NCc3ccc(OC)c(OC)c3)C(=O)N(CCC3=CCCCC3)C1=C[C@H](COCc1ccccc1)O[C@@H]2C	none (no result: MazEF act, BH1578 lux ind, VHR inh abs, Yp Topo-I inh)
Fc1cccc2sc(Nc3nc4c(F)cccc4s3)nc12	PrPC surface inh 37 | PrPC confirm 70 | LD9 tox inactive
CCOc1nc(OCC)c2cnn(C)c2n1	none
O=C(NC1CCCCN(Cc2cccc(C(F)(F)F)c2)C1=O)c1ccc(COc2ccccc2)cc1 (centres undefined)	PrPC surface inh 26 (no result: MazEF act, BH1578 lux ind, VHR inh abs, Yp Topo-I inh) | PrPC confirm 25 | LD9 tox inactive
O=C(NC1CCCC1)C(c1ccncc1)N(Cc1ccccc1)C(=O)c1ccc(-c2ccccc2)[nH]1 (centres undefined)	PrPC surface inh 26 | PrPC confirm inactive | LD9 tox inactive
COc1cc(NS(=O)(=O)c2ccc(NC(=S)NC(=O)c3sc4ccccc4c3Cl)cc2)nc(OC)n1	none
Cc1cc(C(=O)Nc2ccc(Cl)c(Cl)c2)n(-c2ccccc2)n1	none (no result: MazEF act, BH1578 lux ind, VHR inh abs, Yp Topo-I inh)
CCOc1ccc(-n2c(SCC(=O)Nc3ccc(S(=O)(=O)Nc4nccs4)cc3)nnc2-c2ccccc2)cc1	none (no result: MazEF act, BH1578 lux ind, VHR inh abs, Yp Topo-I inh)
NS(=O)(=O)c1cccc(NC(=O)CSc2ncnc3ccccc23)c1	PrPC surface inh 37 | PrPC confirm 36 | LD9 tox inactive
C[C@@H]1CCCCO[C@H](CN(C)Cc2ccccc2)[C@@H](C)CN([C@H](C)CO)C(=O)c2cc(NC(=O)c3ccccc3)ccc2O1	none (no result: VHR inh abs)
CC(COc1ccc(Br)cc1)CN1CCC(C(O)(c2ccccc2)c2ccccc2)CC1 (centres undefined)	none (no result: MazEF act, BH1578 lux ind, VHR inh abs, Yp Topo-I inh)
CC(=O)c1ccc(CCCCCCCCCC(=O)O)s1	PrPC surface inh 76 | PrPC confirm 68 | LD9 tox inactive
COc1cc(C(=O)NC2CCCCN(Cc3cccc(C(F)(F)F)c3)C2=O)cc(OC)c1OC (centres undefined)	PrPC surface inh 49 (no result: MazEF act, BH1578 lux ind, VHR inh abs, Yp Topo-I inh) | PrPC confirm inactive | LD9 tox inactive
CCCCCCCCn1c2c(c(=N)c3ccccc31)CCC2	PrPC surface inh 29 | PrPC confirm 44 | LD9 tox 38
COc1cccc(C(O)c2nc(-c3ccccc3C)cs2)c1 (centres undefined)	none (no result: MazEF act, VHR inh abs)
Cc1c(CC(=O)O)c(=O)oc2c(C)c3occ(-c4ccccc4)c3cc12	PrPC surface inh 28 | PrPC confirm inactive | LD9 tox inactive
CN1C2=N[C@@H](c3cccc(C(F)(F)F)c3)CC(=O)N2/C(=C\c2ccccc2)[C@H]1c1ccccc1	none (no result: MazEF act, BH1578 lux ind, CCHFV vOTU inh, VHR inh abs, Yp Topo-I inh)
COc1ccc(CNC(=O)CN2CCC(NC(=O)c3ccc(OC)cc3)CC2)cc1	none
CCOc1ccc(OCCOCCNCCOC)cc1	none
O=C(Nc1ccc2c(c1)OCO2)c1ccc2sc([C@@H]3O[C@H](CO)[C@@H](O)[C@H]3O)nc2c1	PrPC surface inh 25 (no result: MazEF act, VHR inh abs) | PrPC confirm inactive | LD9 tox inactive
C[C@H]1COc2c3ccc(I)cc3nn21	PrPC surface inh 47 (no result: MazEF act, BH1578 lux ind, VHR inh abs, Yp Topo-I inh) | PrPC confirm 70 | LD9 tox inactive
Cc1sc2ncnc(SCC(=O)Nc3cccc(S(N)(=O)=O)c3)c2c1C	PrPC surface inh 28 (no result: VHR inh abs) | PrPC confirm 44 | LD9 tox inactive
